Measured values: the supplement of paper PMC11732987, “Enantioselective OTUD7B fragment discovery through chemoproteomics screening and high-throughput optimisation” (Communications Chemistry, 2025)

Columns and labels:
Experiment in all cases: log2 ratio of Biotin-Ahx-Ub-VS probe labelling (fragment/DMSO); higher = less target engagement (more negative = stronger competition), active = hit call of the paper (q ≤ 0.05, log2 ratio ≤ -1)
Conditions in all cases: compound concentration: 200 uM; treatment time: 3 h
OTUD6B = molecular target: T1, OTUD6B (UniProt Q8N6M0)
T1 sequence (whole entry): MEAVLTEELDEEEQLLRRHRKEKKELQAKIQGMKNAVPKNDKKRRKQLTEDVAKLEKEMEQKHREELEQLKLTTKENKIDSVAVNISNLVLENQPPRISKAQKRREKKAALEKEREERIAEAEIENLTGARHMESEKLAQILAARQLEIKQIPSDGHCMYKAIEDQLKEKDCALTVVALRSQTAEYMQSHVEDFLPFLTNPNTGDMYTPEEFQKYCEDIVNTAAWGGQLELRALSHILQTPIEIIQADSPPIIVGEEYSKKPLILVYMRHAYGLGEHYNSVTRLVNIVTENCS
Method in brief: (§1)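 Using Biotin-Ahx-Ub-VS at 0.5 µM final for 1 h, DUBs were labelled in HEK293T lysate (495 µg per sample) that had first been treated in triplicate with fragment at 200 µM or vehicle for 3 h. NeutrAvidin enrichment, LysC and trypsin digestion and diaPASEF LC-MS/MS followed. Spectronaut label-free quantities were global-median-normalised. Values are average log2 fragment/vehicle ratios by unpaired t-test, using proteins with ≥2 unique peptides.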

OTUD7B = molecular target: T2, OTUD7B (UniProt Q6GQQ9)
T2 sequence (whole entry): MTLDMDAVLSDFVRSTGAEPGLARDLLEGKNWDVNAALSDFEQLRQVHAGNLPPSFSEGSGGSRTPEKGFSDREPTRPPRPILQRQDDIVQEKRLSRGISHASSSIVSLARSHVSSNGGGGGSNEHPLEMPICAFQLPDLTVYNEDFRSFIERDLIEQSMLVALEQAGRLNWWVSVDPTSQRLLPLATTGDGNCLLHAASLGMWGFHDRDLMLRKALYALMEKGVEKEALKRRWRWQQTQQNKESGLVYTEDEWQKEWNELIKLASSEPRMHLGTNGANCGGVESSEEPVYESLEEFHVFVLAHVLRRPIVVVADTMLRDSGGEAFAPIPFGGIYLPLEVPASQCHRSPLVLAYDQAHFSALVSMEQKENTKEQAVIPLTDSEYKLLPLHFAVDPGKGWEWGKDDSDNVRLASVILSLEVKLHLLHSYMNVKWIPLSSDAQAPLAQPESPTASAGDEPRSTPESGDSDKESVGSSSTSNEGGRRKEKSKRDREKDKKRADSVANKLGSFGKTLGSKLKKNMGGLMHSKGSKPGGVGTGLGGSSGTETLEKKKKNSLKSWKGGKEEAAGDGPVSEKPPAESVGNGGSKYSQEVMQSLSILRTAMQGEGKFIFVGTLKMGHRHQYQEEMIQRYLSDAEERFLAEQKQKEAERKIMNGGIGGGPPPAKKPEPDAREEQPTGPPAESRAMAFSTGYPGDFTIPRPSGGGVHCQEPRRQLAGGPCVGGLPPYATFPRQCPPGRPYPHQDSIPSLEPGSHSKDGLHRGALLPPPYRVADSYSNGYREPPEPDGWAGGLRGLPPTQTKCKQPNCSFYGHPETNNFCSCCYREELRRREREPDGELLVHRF
Method in brief: as §1

PRPF8 = PRPF8 (UniProt Q6P2Q9)
Method in brief: as §1

PSMD7 = molecular target: T3, PSMD7 (UniProt P51665)
T3 sequence (whole entry): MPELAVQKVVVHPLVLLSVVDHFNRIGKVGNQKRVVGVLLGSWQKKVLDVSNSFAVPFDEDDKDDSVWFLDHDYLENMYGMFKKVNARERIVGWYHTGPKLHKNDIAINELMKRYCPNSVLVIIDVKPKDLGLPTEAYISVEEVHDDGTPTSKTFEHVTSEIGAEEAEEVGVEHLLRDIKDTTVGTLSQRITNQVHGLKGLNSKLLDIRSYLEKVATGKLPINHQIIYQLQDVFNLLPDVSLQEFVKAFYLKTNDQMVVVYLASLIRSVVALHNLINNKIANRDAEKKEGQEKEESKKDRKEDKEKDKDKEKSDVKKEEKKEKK
Method in brief: as §1

UCHL1 = UCHL1 (UniProt P09936)
Sequence of UCHL1 (P09936 whole entry, looked up): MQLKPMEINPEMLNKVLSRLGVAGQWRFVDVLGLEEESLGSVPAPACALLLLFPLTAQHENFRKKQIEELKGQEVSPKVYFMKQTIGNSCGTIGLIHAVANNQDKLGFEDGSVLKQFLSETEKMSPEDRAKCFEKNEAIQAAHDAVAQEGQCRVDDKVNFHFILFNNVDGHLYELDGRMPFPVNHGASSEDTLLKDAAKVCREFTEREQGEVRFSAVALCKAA
Method in brief: as §1

UCHL3 = molecular target: T4, UCHL3 (UniProt P15374)
T4 sequence (whole entry): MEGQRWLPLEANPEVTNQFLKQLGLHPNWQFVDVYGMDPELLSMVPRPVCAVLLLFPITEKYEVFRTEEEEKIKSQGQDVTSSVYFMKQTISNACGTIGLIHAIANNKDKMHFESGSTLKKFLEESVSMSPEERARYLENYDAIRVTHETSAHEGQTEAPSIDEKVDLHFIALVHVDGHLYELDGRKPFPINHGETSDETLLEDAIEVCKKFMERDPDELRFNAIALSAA
Method in brief: as §1

UCHL5 = molecular target: T5, UCHL5 (UniProt Q9Y5K5)
T5 sequence (whole entry): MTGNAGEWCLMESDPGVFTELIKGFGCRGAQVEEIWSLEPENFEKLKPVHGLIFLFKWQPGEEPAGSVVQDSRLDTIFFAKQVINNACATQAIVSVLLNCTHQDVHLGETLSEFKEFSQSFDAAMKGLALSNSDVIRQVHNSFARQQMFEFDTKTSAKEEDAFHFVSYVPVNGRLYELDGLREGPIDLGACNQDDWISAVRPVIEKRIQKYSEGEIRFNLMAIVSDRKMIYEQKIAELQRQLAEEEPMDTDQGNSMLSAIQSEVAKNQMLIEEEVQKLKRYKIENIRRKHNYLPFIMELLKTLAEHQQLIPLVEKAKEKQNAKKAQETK
Method in brief: as §1

USP10 = USP10 (UniProt Q14694)
Sequence of USP10 (Q14694 whole entry): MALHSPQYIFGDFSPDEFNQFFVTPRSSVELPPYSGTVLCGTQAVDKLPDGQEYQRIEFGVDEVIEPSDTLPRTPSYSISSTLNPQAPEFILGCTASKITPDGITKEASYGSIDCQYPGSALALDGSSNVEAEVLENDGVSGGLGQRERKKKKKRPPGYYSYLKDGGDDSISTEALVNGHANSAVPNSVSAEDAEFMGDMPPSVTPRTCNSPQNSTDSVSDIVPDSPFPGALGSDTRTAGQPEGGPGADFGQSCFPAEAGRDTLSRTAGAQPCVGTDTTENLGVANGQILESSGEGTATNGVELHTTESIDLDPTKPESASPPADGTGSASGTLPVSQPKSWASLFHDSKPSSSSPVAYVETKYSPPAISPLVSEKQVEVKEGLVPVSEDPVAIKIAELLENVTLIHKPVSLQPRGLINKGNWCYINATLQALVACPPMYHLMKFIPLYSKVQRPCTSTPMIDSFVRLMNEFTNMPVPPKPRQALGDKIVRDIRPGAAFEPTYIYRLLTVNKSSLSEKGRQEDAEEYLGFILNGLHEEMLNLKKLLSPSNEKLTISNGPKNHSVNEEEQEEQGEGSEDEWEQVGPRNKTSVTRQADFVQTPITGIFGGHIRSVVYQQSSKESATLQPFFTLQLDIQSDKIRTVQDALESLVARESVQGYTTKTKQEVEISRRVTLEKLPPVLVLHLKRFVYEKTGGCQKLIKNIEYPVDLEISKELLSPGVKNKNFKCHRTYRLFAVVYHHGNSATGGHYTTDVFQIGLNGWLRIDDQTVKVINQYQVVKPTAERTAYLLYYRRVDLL
Method in brief: as §1

USP15 = molecular target: T6, USP15 (UniProt Q9Y4E8)
T6 sequence (whole entry): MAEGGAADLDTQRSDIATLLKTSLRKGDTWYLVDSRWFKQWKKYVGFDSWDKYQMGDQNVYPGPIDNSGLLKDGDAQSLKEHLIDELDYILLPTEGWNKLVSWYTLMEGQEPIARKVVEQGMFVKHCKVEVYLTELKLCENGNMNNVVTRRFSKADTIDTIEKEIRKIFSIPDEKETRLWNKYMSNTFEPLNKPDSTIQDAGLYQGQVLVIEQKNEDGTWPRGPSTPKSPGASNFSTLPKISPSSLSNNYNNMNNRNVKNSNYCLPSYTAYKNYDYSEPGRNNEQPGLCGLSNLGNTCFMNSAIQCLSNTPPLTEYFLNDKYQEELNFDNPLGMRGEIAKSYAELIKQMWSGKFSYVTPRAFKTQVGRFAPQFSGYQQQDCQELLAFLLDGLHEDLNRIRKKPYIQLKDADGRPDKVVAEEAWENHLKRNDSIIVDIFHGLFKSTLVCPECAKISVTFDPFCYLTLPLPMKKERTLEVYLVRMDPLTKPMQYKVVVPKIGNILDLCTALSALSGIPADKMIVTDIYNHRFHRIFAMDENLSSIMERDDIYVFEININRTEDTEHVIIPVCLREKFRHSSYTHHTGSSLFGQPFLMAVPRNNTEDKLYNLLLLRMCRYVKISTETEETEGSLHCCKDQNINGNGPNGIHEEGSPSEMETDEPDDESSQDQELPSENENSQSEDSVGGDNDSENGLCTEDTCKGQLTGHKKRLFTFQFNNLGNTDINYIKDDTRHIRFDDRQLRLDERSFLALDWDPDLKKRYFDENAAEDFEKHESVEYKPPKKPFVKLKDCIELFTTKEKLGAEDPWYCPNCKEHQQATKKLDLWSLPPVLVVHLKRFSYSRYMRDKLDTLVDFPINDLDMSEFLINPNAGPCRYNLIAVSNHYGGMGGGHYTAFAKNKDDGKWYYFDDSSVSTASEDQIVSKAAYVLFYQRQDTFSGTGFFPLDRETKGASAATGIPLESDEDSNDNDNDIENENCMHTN
Method in brief: as §1

USP16 = USP16 (UniProt Q9Y5T5)
Sequence of USP16 (Q9Y5T5 whole entry, looked up): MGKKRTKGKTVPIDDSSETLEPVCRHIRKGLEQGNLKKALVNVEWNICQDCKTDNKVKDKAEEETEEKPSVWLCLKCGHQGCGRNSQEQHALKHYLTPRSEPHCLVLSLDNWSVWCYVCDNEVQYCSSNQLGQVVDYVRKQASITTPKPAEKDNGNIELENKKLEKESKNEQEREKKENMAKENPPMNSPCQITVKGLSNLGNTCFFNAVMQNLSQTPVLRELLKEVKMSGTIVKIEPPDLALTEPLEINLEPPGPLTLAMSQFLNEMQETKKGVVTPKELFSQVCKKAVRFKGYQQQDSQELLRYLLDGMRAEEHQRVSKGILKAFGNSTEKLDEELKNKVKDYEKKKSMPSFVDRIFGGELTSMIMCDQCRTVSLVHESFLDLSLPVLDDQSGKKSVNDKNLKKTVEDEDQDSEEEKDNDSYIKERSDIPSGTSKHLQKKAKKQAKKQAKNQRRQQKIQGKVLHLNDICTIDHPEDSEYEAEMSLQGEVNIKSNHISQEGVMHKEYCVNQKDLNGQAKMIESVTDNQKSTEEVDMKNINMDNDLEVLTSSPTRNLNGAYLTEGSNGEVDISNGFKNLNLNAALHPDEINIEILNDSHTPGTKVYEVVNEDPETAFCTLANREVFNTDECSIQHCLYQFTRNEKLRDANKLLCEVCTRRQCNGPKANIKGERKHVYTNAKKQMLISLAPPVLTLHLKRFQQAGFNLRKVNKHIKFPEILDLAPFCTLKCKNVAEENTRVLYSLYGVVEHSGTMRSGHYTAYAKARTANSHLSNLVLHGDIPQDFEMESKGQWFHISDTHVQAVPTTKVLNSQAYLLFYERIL
Method in brief: as §1

Measured: log2 ratio of Biotin-Ahx-Ub-VS probe labelling

O=C(CCl)Nc1cccc(C(=O)N2CCSCC2)c1
inactive: OTUD6B -0.0782 | OTUD7B -0.71 | PRPF8 -0.00865 | PSMD7 -0.0955 | UCHL1 -0.784 | UCHL3 0.0211 | UCHL5 -0.176 | USP10 -0.156 | USP15 -0.164 | USP16 -0.0446
